A selection: hits, their analogues and other compounds. The true share with any hit is near 5.4%.
FMDV antiviral = High Throughput Screening for Foot and Mouth Disease Virus Antivirals; FMDV antiviral cell-based qHTS; Potency, µM (top dose mostly 57.9 µM), for inactives: top-dose activity change, negative = inhibition, usual class: inhibitors; 410,000 compounds, 1.2% hits; calls by dose curve; tested in HEK293T cells; note: read-out not given here; nearly all actives have a fitted effect of over 45% in size
Lassa entry inh = qHTS for Inhibitors of binding or entry into cells for Lassa Virus. AID 540256, 2011. Lassa virus pseudotype entry inhibition, cell reporter. 300,000 compounds, 1.2% hits. Potency, µM (series often up to 37.9 µM), for the others: top-dose activity change, negative = inhibition, usual class: inhibitors; calls by dose curve; tested in HEK293 cells; note: nearly all actives have a fitted effect of over 50% in size
Sm TGR inh = qHTS Assay for the Inhibitors of Schistosoma Mansoni Peroxiredoxins; purified TGR, DTNB reduction, TNB absorbance 405 nm; Potency, µM (top dose mostly 114 µM), for the others: top-dose activity change, negative = inhibition, hits mostly inhibitors; 360,000 compounds, 3% hits; AID 485364, 2010; active = well fitted inhibition curve with a large enough effect; inconclusive = small, poorly fitted or top-dose-only effect; inactive = no such curve, though single readings can be large or run the other way; note: nearly all actives have a fitted effect of over 60% in size
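TGR 20 nM + NADPH 100 uM (dispensed conc.), cpd preinc 15 min RT; start with NADPH (500 uM addition) then DTNB (15 mM addition). Kinetic TNB absorbance, 405 nm filter. Four-parameter Hill fit across titration.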
Vaccinia mCherry = qHTS for Stage-Specific Inhibitors of Vaccinia Orthopoxvirus: mCherry Reporter Primary qHTS; AID 720579, 2013; Vaccinia virus mCherry reporter infection, fluorescence; Potency, µM (series often up to 36.5 µM), for the others: at the highest dose activity change, negative = inhibition, actives largely listed as inhibitors; 310,000 compounds, 0.63% hits; calls by dose curve; tested in A549 cells; note: nearly all actives have a fitted effect of over 35% in size
Vaccinia Venus = qHTS for Stage-Specific Inhibitors of Vaccinia Orthopoxvirus: Venus Reporter Primary qHTS | 330,000 compounds, 0.46% hits | Potency, µM (top dose mostly 36.5 µM), without a hit: at the top dose activity change, negative = inhibition, most hits filed as inhibitors | AID 720580, 2013 | Vaccinia virus Venus reporter expression, fluorescence; calls by dose curve; tested in A549 cells; note: nearly all actives have a fitted effect of over 30% in size
MARV entry inh = qHTS for inhibitors of binding or entry into cells for Marburg Virus | Marburg virus pseudotyped entry inhibition, cell reporter | Potency, µM (doses to about 37.8 µM), for the others: top-dose activity change, negative = inhibition, hits mostly inhibitors | 300,000 compounds, 1.8% hits; calls by dose curve; tested in HEK293 cells
* marks the source's active call; other numbers are inactive results; i = inactive; ? = inconclusive; . = no result given; [ ] = another dose, or the depositor's remark. % is set by controls: 0 for no effect and ±100 for the full control effect; potency is the fitted concentration of half-maximal effect.

SMILES	FMDV antiviral	Lassa entry inh	Sm TGR inh	Vaccinia mCherry	Vaccinia Venus	MARV entry inh
COc1cc2oc(=O)c(CC(=O)N3CCCCC3)c(C)c2cc1Cl	8.9%	3.5%[46.1 µM]	9.5%	-3.3%	2.5%	?
COc1cc(-c2nc(CN(C)C(C)c3ccncn3)c(C)o2)ccc1F (configuration not stated)	-13.3%	-6.8%	31.6µM*	-10.2%	-12.3%	?
COc1c(C)cc(C(=O)C2CCCN(C3CCOCC3)C2)cc1C (configuration not stated)	-3.3%	14.7%[46.1 µM]	12.6µM*	i	-13.1%	-7.7%[46.1 µM]
Cc1c(C(=O)NCCc2ccncc2)cnn1-c1nccc(-c2ccccc2C(F)(F)F)n1	-20.1%	.	.	-24.8%	-10.8%	.
COc1ccc(OC)c(CNC(=O)c2ccc(-c3nc(CSc4ccccc4)c(C)o3)cc2)c1	-20.0%	-21.4%[46.1 µM]	-1.8%	-25.5%	-16.5%	.
CCc1ccc(-n2c(=O)c3sc4ccccc4c3n(CC(=O)N3CCCC3)c2=O)cc1	-11.9%	?	1.2%	4.3%	-1.7%	13.0%[46.1 µM]
O=C(NC1CCCC1)C(c1ccncc1)N(Cc1ccco1)C(=O)c1ccc(-c2ccccc2)[nH]1 (configuration not stated)	13.0%	.	28.2µM*	?	-27.0%	10µM*
O=C(/C=C/c1ccc(O)c(O)c1)O[C@H](Cc1ccc(O)c(O)c1)C(=O)O	.	.	3.16µM*	.	.	.
CCCC1(C)C(C#N)C(=O)NC(=O)C1C#N (configuration not stated)	3.6%	22.6%[46.1 µM]	.	-20.8%	5.0%	?
O=C(NCc1nnc2n1CCN(Cc1cc3c(cc1Cl)OCO3)CC2)c1cccc(F)c1	-10.5%	.	.	-5.9%	-24.1%	.
Cc1ccc2c(c1)C(=C(C#N)C#N)C(=O)N2CCN1CCOCC1	?	.	3.16µM*	.	.	.
COC(=O)c1cccc(NC(=S)Nc2cccc(Cl)c2Cl)c1	31.4%	-1.4%	44.7µM*	-22.9%	-9.0%	6.4%
COCC(=O)Nc1cccc(Br)c1	20.2%	26.5%	-5.6%	-22.9%	-7.7%	-6.4%
CCN(C(=O)CSc1nc2ccccc2n1CC(=O)Nc1ccc(F)cc1F)c1ccccc1	5.4%	11.2µM*	-1.0%	-1.3%	-12.5%	.
COc1cccc(-c2sc3ccccc3c2-c2ccc(OCCN(C)C)cc2)c1	?	.	.	14.1µM*	?	.
Cc1cccc(C(=O)NCc2nc(-c3ccccc3NC(=O)C3CCCO3)oc2C)c1 (configuration not stated)	4.6%	.	.	-9.0%	4.7%	.
CCn1nc(-c2cccs2)nc2c(=O)n(C)c(=O)nc1-2	1.58µM*	?	?	.	0.794µM*	0.891µM*
COc1ccc(-c2ccc(CCC(=O)O)n2-c2cc(OC)ccc2OC)cc1	-1.3%	.	.	-10.1%	-11.5%	.
CCOC(=O)c1cccc(NC(=O)c2ccc3snnc3c2)c1	-0.1%	?	1.2%	-5.6%	-9.3%	28.8%[46.1 µM]
CCOc1cc(/C=N/NC(=O)c2ccc(CN3CCOCC3)cc2)ccc1OC	?	1.9%	.	i	-14.6%	?
COc1ccc(CNC(=O)c2ccc(CSc3nc4ccncc4n3Cc3ccccc3F)cc2)cc1	6.6%	.	0.0%	-16.0%	-14.5%	-26.9%[46.1 µM]
CCn1c2ccccc2c2cc(NC(=O)CNCc3ccccc3OC)ccc21	-5.3%	?	-8.3%	?	-25.6%	5.62µM*
CCc1ccc(NC(=O)c2cccc(N3CCCS3(=O)=O)c2)cc1	7.4%	-5.2%[46.1 µM]	5.4%	-14.9%	-17.7%	.
O=C(CCSc1nc(-c2ccco2)cc(C(F)(F)F)n1)NCc1ccccn1	-20.2%	1.0%	28.2µM*	-2.3%	-8.2%	-12.5%
C=CS(=O)(=O)c1ccc(Oc2ccc(S(=O)(=O)C=C)cc2)cc1	3.98µM*	6.51µM*	2.51µM*	7.08µM*	10µM*	?
SMILES	FMDV antiviral	Lassa entry inh	Sm TGR inh	Vaccinia mCherry	Vaccinia Venus	MARV entry inh
O=C(C[n+]1ccccc1)N1c2ccccc2Sc2ccccc21	6.6%	.	28.2µM*	4.3%	8.1%	-9.3%[46.1 µM]
CCCCCCSc1cccc(-c2nc3cc(C)ccn3c2NC2CCCCC2)c1	?	.	0.6%	-0.5%	-26.3%	.
COC(=O)C1=C(C)N(c2cc(C)cc(C)c2)/C(=C/c2ccc(O)cc2)C1=O	?	.	-19.8%	?	?	.
Cn1c(OCc2cccnc2)nc2c1c(=O)n(Cc1ccc(Br)cc1)c(=O)n2C	?	-13.7%	1.6%	.	.	-21.9%
CC(C)C(=O)N1CCN(c2ccc(NC(=O)c3ccc([N+](=O)[O-])o3)cc2)CC1	-21.4%	-17.3%	?	10µM*	11.2µM*	20.9%[46.1 µM]
CN(C)C(=O)Oc1ccc(-c2cn3cc(C(F)(F)F)ccc3n2)cc1	12.0%	13.0%	-19.0%	37.6%	25.4%	-17.6%
COc1ccc(/C=C\C(=O)O[C@@H]2C(O)C(O[C@@H]3OC(C)[C@H](O[C@@H]4OCC(O[C@H]5O[C@H](CO)[C@@H](O)C(O)C5O)C(O)C4O)C(O)C3O)[C@H](OC(=O)[C@]34CCC(C)(C)C[C@@H]3C3=CCC5[C@@]6(C)CC(O)C(O[C@@H]7OC(CO)C(O)[C@H](O)[C@H]7O)[C@@](C)(C(=O)O)C6CC[C@@]5(C)[C@]3(CO)CC4)O[C@H]2C)cc1 (some centres not stated)	0.0%	.	.	?	11.2µM*	.
Cc1ccc(-c2csc3ncnc(N4CCN(Cc5ccccc5)CC4)c23)cc1	?	.	2.5%	.	.	.
O=C1NC(=O)C(=Cc2ccc(N3CCN(C(=O)c4ccccc4)CC3)c([N+](=O)[O-])c2)C(=O)N1	-17.0%	1.2%	11.2µM*	i	-9.9%	22.0%[46.1 µM]
COC(=O)c1cccc(-n2c(CCC(=O)O)ccc2-c2ccc(OC)cc2)c1	-22.6%	-1.8%[46.1 µM]	12.6µM*	-29.3%	-21.1%	?
CCOc1cccc(=O)c2c(C)n(Cc3ccccc3)c(C)c12	-2.2%	.	.	.	.	.

Assay outcomes: PubChem BioAssay, National Center for Advancing Translational Sciences (NCATS)
